Where “and” joins values, the source holds several entries; their conditions need not be identical. Equal entries are not always repeated. The panel holds about 83,000 compounds, 20% with a hit somewhere; the sample as a whole holds those more often.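 Values shown are percent growth following 48 h exposure of cells in 96-well plates to a single concentration of compound; below 10 was considered active.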 Calls of active or inactive are those of the source.

Among the test systems are MOLT-4 leukemia; SR leukemia; RPMI-8226 leukemia; OVCAR-8 ovarian; OVCAR-5 ovarian; SK-OV-3 ovarian; IGROV1 ovarian; OVCAR-3 ovarian; HS 578T breast; NCI/ADR-RES ovarian; T-47D breast; MDA-MB-435 melanoma; SW-620 colon; MCF7 breast; HCT-116 colon; HCC-2998 colon; KM12 colon; BT-549 breast.
Common to all, as to test: NCI-60 one-dose screen, 48 h (100 = growth as untreated, 0 = no growth, -100 = all killed)
Common to all, as to settings: 10 µM unless noted

Consider `CCOC(=O)P(=O)(OCC)OCC`, for which the growth is 100% (inactive) in the assay on MOLT-4 leukemia; 92.5% (inactive) in the assay with SR leukemia; 112% (inactive) in the assay on RPMI-8226 leukemia; 101% (inactive) with OVCAR-8 ovarian; 112% (inactive) in the assay on OVCAR-5 ovarian; 98.3% (inactive) in the assay on SK-OV-3 ovarian. In addition, the growth in the assay on IGROV1 ovarian was 89.5% (inactive); in the assay with OVCAR-3 ovarian it was 113% (inactive); in the assay with HS 578T breast, 109% (inactive); in the assay on NCI/ADR-RES ovarian, 109% (inactive); in the assay with T-47D breast, 108% (inactive); in the assay on MDA-MB-435 melanoma, 120% (inactive). Besides, the growth with SW-620 colon is 106% (inactive); in the assay with MCF7 breast it was 106% (inactive); with HCT-116 colon, 111% (inactive); in the assay on HCC-2998 colon, 106% (inactive); in the assay on KM12 colon, 113% (inactive).
`O=C(O)C(O)c1ccc(Cl)cc1` (stereo unspecified): the growth was 113% (inactive) in the assay on MOLT-4 leukemia; 102% (inactive) in the assay with SR leukemia; 111% (inactive) and 92.1% (inactive) in the assay on RPMI-8226 leukemia; 109% (inactive) and 103% (inactive) with OVCAR-8 ovarian; 110% (inactive) in the assay with OVCAR-5 ovarian; 101% (inactive) and 108% (inactive) in the assay on SK-OV-3 ovarian. Further, the growth with IGROV1 ovarian is 110% (inactive) and 111% (inactive); in the assay with HS 578T breast, 102% (inactive) and 99.7% (inactive); in the assay with NCI/ADR-RES ovarian, 106% (inactive) and 107% (inactive); with T-47D breast it was 93.1% (inactive) and 138% (inactive); in the assay on BT-549 breast it was 101% (inactive) and 103% (inactive); with MDA-MB-435 melanoma, 105% (inactive) and 115% (inactive). The growth is 107% (inactive) and 103% (inactive) in the assay with SW-620 colon; 97.1% (inactive) and 106% (inactive) with MCF7 breast; 93.7% (inactive) and 95.1% (inactive) with HCT-116 colon; 98.3% (inactive) and 108% (inactive) with HCC-2998 colon; 108% (inactive) and 100% (inactive) in the assay with KM12 colon.
With `CC(=O)Cc1ccc2c(c1)OCO2`, the growth is 121% (inactive) in the assay with MOLT-4 leukemia; 122% (inactive) in the assay on SR leukemia; 113% (inactive) in the assay with RPMI-8226 leukemia; 96.6% (inactive) in the assay on OVCAR-8 ovarian; 94% (inactive) in the assay on OVCAR-5 ovarian; 107% (inactive) in the assay with SK-OV-3 ovarian. Moreover, the growth in the assay with IGROV1 ovarian is 111% (inactive); in the assay on OVCAR-3 ovarian, 110% (inactive); in the assay on HS 578T breast, 111% (inactive); with NCI/ADR-RES ovarian, 103% (inactive); in the assay with T-47D breast it was 103% (inactive); in the assay on BT-549 breast it was 106% (inactive). The growth is 105% (inactive) in the assay on MDA-MB-435 melanoma; 110% (inactive) in the assay on SW-620 colon; 115% (inactive) in the assay on MCF7 breast; 102% (inactive) in the assay with HCT-116 colon; 96.1% (inactive) with KM12 colon.
As for `CC1(C)C2CCC1(CS(=O)(=O)O)C(=O)C2` (stereo unspecified), the growth was 112% (inactive) and 110% (inactive) in the assay on MOLT-4 leukemia; 105% (inactive) and 117% (inactive) with SR leukemia; 91.4% (inactive) in the assay on RPMI-8226 leukemia; 99.7% (inactive) and 103% (inactive) with OVCAR-8 ovarian; 91.9% (inactive) and 101% (inactive) in the assay with OVCAR-5 ovarian; 98.4% (inactive) and 115% (inactive) in the assay on SK-OV-3 ovarian. Moreover, the growth with IGROV1 ovarian was 86.8% (inactive) and 115% (inactive); with OVCAR-3 ovarian, 102% (inactive) and 114% (inactive); with T-47D breast it was 87.1% (inactive) and 115% (inactive); in the assay with BT-549 breast, 95.3% (inactive) and 94.8% (inactive); with MDA-MB-435 melanoma, 96.1% (inactive) and 105% (inactive); with SW-620 colon, 99% (inactive) and 111% (inactive). For the same molecule, the growth was 101% (inactive) and 112% (inactive) in the assay on MCF7 breast; 97.9% (inactive) and 101% (inactive) in the assay with HCT-116 colon; 92.2% (inactive) and 133% (inactive) in the assay on HCC-2998 colon; 101% (inactive) and 104% (inactive) in the assay with KM12 colon.
For the molecule `CC[C@H](C)[C@H]1O[C@]2(C=C[C@@H]1C)C[C@@H]1C[C@@H](C/C=C(\C)[C@@H](O[C@H]3C[C@H](OC)[C@@H](O[C@H]4C[C@H](OC)[C@@H](NC)[C@H](C)O4)[C@H](C)O3)[C@@H](C)/C=C/C=C3\CO[C@@H]4[C@H](O)C(C)=C[C@@H](C(=O)O1)[C@]34O)O2`, the growth in the assay on MOLT-4 leukemia was -42.3% (active); with SR leukemia it was -32.4% (active); with RPMI-8226 leukemia, -30.7% (active); in the assay on OVCAR-8 ovarian, 10.7% (inactive); in the assay with OVCAR-5 ovarian it was -34.5% (active); in the assay with SK-OV-3 ovarian, -36.6% (active). Further, the growth is -31.9% (active) in the assay on IGROV1 ovarian; -68.8% (active) with OVCAR-3 ovarian; -27.6% (active) in the assay on T-47D breast; 3.48% (active) in the assay with BT-549 breast; -83.4% (active) in the assay on MDA-MB-435 melanoma; -68.1% (active) in the assay on SW-620 colon. Further, the growth is -85% (active) in the assay with MCF7 breast, -79% (active) in the assay with HCT-116 colon, -83.9% (active) with HCC-2998 colon and -70.6% (active) in the assay on KM12 colon.
Take `Cc1ccc(NC2=N[C@]34CC(=O)CC[C@]3(C)[C@H]3CC[C@]5(C)C(=O)CC[C@H]5[C@@H]3C[C@@H]4S2)c(C)c1`: the growth in the assay with MOLT-4 leukemia was -0.311% (active); in the assay with SR leukemia, -0.627% (active); with RPMI-8226 leukemia it was -3.52% (active); in the assay with OVCAR-8 ovarian, 31.7% (inactive); in the assay on OVCAR-5 ovarian, 59.1% (inactive); in the assay on SK-OV-3 ovarian, 78.5% (inactive). Moreover, the growth in the assay with IGROV1 ovarian was 17.7% (inactive); in the assay on OVCAR-3 ovarian it was -6.33% (active); in the assay on HS 578T breast, 45.3% (inactive); in the assay with NCI/ADR-RES ovarian, 53.4% (inactive); in the assay on T-47D breast it was 41.8% (inactive); with BT-549 breast, 2.85% (active). In addition, the growth with MDA-MB-435 melanoma is 16.9% (inactive); with SW-620 colon, 4.35% (active); in the assay with MCF7 breast it was 18.2% (inactive); in the assay with HCT-116 colon, -27.3% (active); in the assay on HCC-2998 colon, 84.5% (inactive); in the assay with KM12 colon it was 44.5% (inactive).
As to `CC[C@H](C)[C@H](NC(=O)C12CC(NC)(C1)C2)C(=O)N(C)[C@H](C[C@@H](OC(C)=O)c1nc(C(=O)N[C@@H](Cc2ccccc2)C[C@H](C)C(=O)OC)cs1)C(C)C`, the growth in the assay on MOLT-4 leukemia was 8.66% (active); in the assay with SR leukemia it was -2.59% (active); in the assay with RPMI-8226 leukemia, 26.3% (inactive); in the assay with OVCAR-8 ovarian, 17.5% (inactive); with OVCAR-5 ovarian, 52.7% (inactive); in the assay on SK-OV-3 ovarian, 39.6% (inactive). Further, the growth with IGROV1 ovarian was 29.7% (inactive); in the assay with OVCAR-3 ovarian, -14.1% (active); in the assay with HS 578T breast it was 39.2% (inactive); in the assay on NCI/ADR-RES ovarian it was 68.9% (inactive); with T-47D breast, 51.9% (inactive); in the assay with BT-549 breast, -22.4% (active). Moreover, the growth with MDA-MB-435 melanoma was -17.5% (active); in the assay with SW-620 colon, 39.5% (inactive); in the assay on MCF7 breast, 15% (inactive); in the assay on HCT-116 colon, 1.15% (active); in the assay with HCC-2998 colon, 8.1% (active); in the assay on KM12 colon, 6.78% (active).
In the case of `CC/C(Cc1ccccc1)=C(\c1ccc(OCCN2CCCC2)cc1)c1ccc(OC(=O)NCc2ccccc2)cc1`, the growth with MOLT-4 leukemia was 11.7% (inactive); in the assay on SR leukemia it was -28.2% (active); in the assay with RPMI-8226 leukemia, -6.25% (active); in the assay on OVCAR-8 ovarian, 62.2% (inactive); in the assay on OVCAR-5 ovarian, 75.9% (inactive); in the assay with SK-OV-3 ovarian it was 91.9% (inactive). In addition, the growth in the assay with IGROV1 ovarian was 40% (inactive); in the assay on OVCAR-3 ovarian, 78.4% (inactive); in the assay with HS 578T breast it was 69.5% (inactive); in the assay on NCI/ADR-RES ovarian, 88.1% (inactive); with T-47D breast, 21.2% (inactive); with BT-549 breast, 77.9% (inactive). In addition, the growth was 53.6% (inactive) in the assay with MDA-MB-435 melanoma; -44.1% (active) in the assay on SW-620 colon; -11.1% (active) with MCF7 breast; -34.2% (active) in the assay on HCT-116 colon; 45.7% (inactive) in the assay with KM12 colon.

These data come from PubChem BioAssay (NCI).
